The subject of test [1] is XIP peptide (Xip251-270) binding. The test is described as follows: XIP fragment 251-270 binding compounds – biochemical, small-molecule microarray, fluorescence 635/667 nm, 0.1 µg/mL protein, primary screen (AID 1182). The note with it: fluorescent protein binding, 635 nm, higher = more signal, called active from +8 up or from −8 down.
Another test concerns XIP peptide (Xip251-270). The test is described as follows: compounds binding XIP fragment 251-270 – biochemical, small-molecule microarray, fluorescence 635/667 nm, 0.5 µg/mL protein, primary screen (AID 1183). The note with it: fluorescence 635 nm, higher = more signal.
A short description of test [2]: blood-stage malaria parasite viability loss – strain 3D7, DAPI fluorescence, 100 nL, primary screen (AID 1184).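 Further: parasites grown inside human red blood cells in medium with human serum.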 The note with it: P. falciparum 3D7 growth, 3 d, higher = more signal.
Test [3] concerns the target Homeobox protein Hox-A13 (Mus musculus) (UniProt Q62424). In words: disruptors of Hoxa13 oligonucleotide interaction – biochemical, fluorescence polarization, labeled oligonucleotide, primary screen (AID 1185). The note with it: Hoxa13:DNA binding, 15 min, higher = more signal, called active from +8 up or from −8 down. A general note: In fluorescence polarisation assays a small probe gives low polarisation when free and higher when bound to something large.

Test [4] can be described thus: blockers of DNA damage checkpoint Chk1 activation – imaging, HeLa, hydroxyurea, phospho-Chk1 antibody, percent positive cells, primary screen (AID 1186). The note with it: hydroxyurea-induced phospho-Chk1 immunofluorescence imaging, higher = more signal.
Test [5] in a line: blockers of DNA damage checkpoint Chk1 activation – imaging, HeLa, hydroxyurea, phospho-Chk1 nuclear intensity, primary screen (AID 1187). The note with it: hydroxyurea-induced phospho-Chk1 immunofluorescence imaging, higher = more signal.

Calls of active or inactive are those of the source. Unless noted, how the calls were made is not given here.

Chain of Homeobox protein Hox-A13 (Mus musculus) (Q62424 whole entry, looked up): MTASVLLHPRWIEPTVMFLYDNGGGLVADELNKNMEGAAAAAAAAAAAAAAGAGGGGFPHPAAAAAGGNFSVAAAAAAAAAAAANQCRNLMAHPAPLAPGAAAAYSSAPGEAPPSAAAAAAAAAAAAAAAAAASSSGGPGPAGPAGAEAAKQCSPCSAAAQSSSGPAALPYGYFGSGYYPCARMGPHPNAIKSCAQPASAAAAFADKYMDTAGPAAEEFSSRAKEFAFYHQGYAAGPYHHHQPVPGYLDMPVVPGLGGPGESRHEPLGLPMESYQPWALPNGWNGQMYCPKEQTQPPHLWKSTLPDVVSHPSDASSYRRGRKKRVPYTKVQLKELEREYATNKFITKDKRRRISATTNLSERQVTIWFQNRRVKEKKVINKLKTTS

As to `CCCCN1CC=CC23O[C@@H]4/C=C\CCC(C)OC(=O)C4[C@H]2C(=O)N(CCCCCCO)[C@@H]3C1=O` (some centres undefined), the figures for the composite z-score (in test [1]; with XIP peptide (Xip251-270)) were 0.879 (inactive) and 0.0096, respectively. Besides, the z-score is 0.11 in test [2], -4.7 (inactive) in test [3], -0.494 (inactive) in test [4] and 0.339 (inactive) in test [5].

On to `COC(=O)[C@@]1(Cc2ccc(OC)cc2)[C@H]2c3cc(C(=O)N(C)C)n(CCc4c[nH]c5ccc(O)cc45)c3C[C@H]2CN1C(=O)c1ccccc1`, for which the composite z-score in test [1] was 0.545 (inactive); with XIP peptide (Xip251-270) it was 0.657. Also, the z-score was -1.73 in test [2], -1.44 (inactive) in test [3], 0.453 (inactive) in test [4] and -0.541 (inactive) in test [5].

On to `[N-]=[N+]=NCc1ccccc1[C@H]1OC(c2ccc(OCCCO)cc2)=N[C@@]1(CCS(=O)(=O)c1ccccc1)C(N)=O`, for which the composite z-score in test [1] was 1 (inactive); in the test on XIP peptide (Xip251-270), 0.558. Besides, the z-score in test [2] is -1.09; in test [3], -3.46 (inactive); in test [4], 0.163 (inactive); in test [5], 0.0372 (inactive).

For `CC(=O)NCCCC[C@@H]1NC(=O)[C@@H]2C[C@H](C(=O)O)[C@H](c3ccc(O)cc3)N2C1=O`, the composite z-score in test [1] is 3.54 (inactive); with XIP peptide (Xip251-270) it was -0.0306. Besides, the z-score in test [2] was 0.174; in test [3], -2.19 (inactive); in test [4], 0.318 (inactive); in test [5], 0.202 (inactive).

For the compound `O=C1NCC(=O)N2[C@@H]1C[C@@H](C(=O)O)[C@H]2c1ccc(O)cc1`, the composite z-score in test [1] was 1.26 (inactive); in the test on XIP peptide (Xip251-270), 0.665. The z-score was 0.489 in test [2], -1.91 (inactive) in test [3], 0.0155 (inactive) in test [4] and 0.0565 (inactive) in test [5].

In the case of `[N-]=[N+]=NCc1ccccc1C[C@]1(C(=O)NCC(O)CO)N=C(c2ccc(OCCCO)cc2)O[C@H]1c1ccccc1CN=[N+]=[N-]` (some centres undefined), the composite z-score in test [1] is 0.311 (inactive); in the test on XIP peptide (Xip251-270), 0.75. Also, the z-score in test [2] was -2.78; in test [3] it was -0.829 (inactive); in test [4], 0.458 (inactive); in test [5], 0.414 (inactive).

As to `CCCNC(=O)[C@@]1(c2ccc([N+](=O)[O-])cc2)CC(=O)N(C2CCCCC2)[C@@H]1c1ccc(CO)cc1I`, the composite z-score in test [1] is 0.423 (inactive); in the test on XIP peptide (Xip251-270) it was 0.845. Moreover, the z-score in test [2] is -1.66; in test [3], -5.34 (inactive); in test [4], -0.0439 (inactive); in test [5], 0.329 (inactive).

In the case of `[N-]=[N+]=Nc1ccccc1[C@H]1OC(c2ccc(OCCCO)cc2)=N[C@@]1(CCS(=O)(=O)c1ccccc1)C(=O)N1CCCCC1`, the values for the composite z-score (in test [1]; in the test on XIP peptide (Xip251-270)) were 0.154 (inactive) and 0.755, respectively. Besides, the z-score in test [2] is -2.19; in test [3], -1.18 (inactive); in test [4], -0.483 (inactive); in test [5], -0.458 (inactive).

On to `CCOC(=O)[C@H]1C/C=C/C[C@H](C(=O)OCC)C(=O)O[C@H]2[C@@H](OC)O[C@H](CO)[C@@H](OC(=O)Nc3ccc(OC)cc3)[C@@H]2OC1=O`, for which the composite z-score in test [1] was 0.568 (inactive); with XIP peptide (Xip251-270), 0.601. Besides, the z-score was -1.71 in test [2], -0.589 (inactive) in test [3], 0.178 (inactive) in test [4] and 0.395 (inactive) in test [5].

As to `O=C(CS)NCCCCCCNC(=O)[C@@H]1C[C@@H]2C(=O)N3CCC[C@H]3C(=O)N2[C@@H]1c1cccc(OCCO)c1`, the composite z-score is 1.97 (inactive) in test [1] and 0.864 in the test on XIP peptide (Xip251-270). For the same compound, the z-score in test [2] is 0.0153; in test [3] it was -3.25 (inactive); in test [4], -1.31 (inactive); in test [5], -0.971 (inactive).

As to `COCCCNC(=O)[C@]1(Cc2ccccc2N=[N+]=[N-])N=C(c2ccc(OCCCO)cc2)O[C@@H]1c1ccccc1N=[N+]=[N-]`, the composite z-score in test [1] was -0.207 (inactive); in the test with XIP peptide (Xip251-270), 0.538. Moreover, the z-score in test [2] is -2.11; in test [3], -1.51 (inactive); in test [4] it was -0.553 (inactive); in test [5], -0.627 (inactive).

`[N-]=[N+]=NCc1ccccc1C[C@@]1(C(=O)N2CCCCC2)N=C(c2ccc(OCCCO)cc2)O[C@@H]1c1ccccc1N=[N+]=[N-]`: the composite z-score in test [1] was 1.25 (inactive); with XIP peptide (Xip251-270), 0.386. In addition, the z-score in test [2] was -2.24; in test [3], -1.84 (inactive); in test [4], -0.298 (inactive); in test [5] it was 0.246 (inactive).

`O=C1c2ccccc2[C@](Cc2ccccc2I)(C(=O)NCc2ccccc2)[C@H](c2ccc(CO)cc2)N1C1CCCCC1`: the composite z-score in test [1] was 0.353 (inactive); in the test on XIP peptide (Xip251-270) it was 0.713. The z-score was -1.34 in test [2], -2.27 (inactive) in test [3], -0.353 (inactive) in test [4] and -0.12 (inactive) in test [5].

On to `C=C(COC)/C(=C/C[C@@H](OC(=O)c1ccncc1)c1cccc(OCCO)c1)c1cnc2ccccc2c1`, for which the composite z-score was 0.482 (inactive) in test [1] and 0.763 in the test on XIP peptide (Xip251-270). The z-score in test [2] is -2.79; in test [3], -5.6 (inactive); in test [4] it was 0.594 (inactive); in test [5] it was 0.376 (inactive).
